The results in this text go back to PubChem BioAssay AID589 (National Center for Advancing Translational Sciences (NCATS), 2007).

In all, about 59,000 compounds went through this assay and about 6,200 (11%) were called active. Roughly 9% stayed inconclusive and do not appear here. Cut-off read from the data, not from the text of the source: active = max dye-equivalent concentration above about 10 nM; inconclusive = mostly about 1.1 nM to 9.6 nM; inactive = weaker than that. The sample as a whole holds a higher share of actives than the screen did.

This test is described as follows: qHTS Assay for Spectroscopic Profiling in 4-MU Spectral Region. Conditions: compound autofluorescence, 340/450 nm, 4-MU equivalents; hits give high values. The procedure, abridged: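 Compounds in 100 mM Tris, pH 8.0, sat 15 min at room temperature before fluorescence was read at 340 nm excitation/450 nm emission; a per-plate six-point 4-MU standard curve converted signals to dye-equivalent concentration at each compound concentration.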
A general note: In qHTS, concentration-response curves come from the screen itself.
As for `CCOC(=O)c1c(C)oc2ccc(OCC(=O)N(CC)CC)cc12`, the max dye-equivalent concentration entry was “inactive”. The same measure for `O=C(Nc1nc2ccc(S(=O)(=O)N3CCCC3)cc2s1)C1CCCO1` (stereo not given): “inactive”. On to `O=C(Nc1ncccn1)c1cccs1`, for which the max dye-equivalent concentration entry is “inactive”. Take `COc1ccc(CN2CC(C(=O)NCCN3CCN(c4ccccc4F)CC3)CC2=O)cc1` (stereo not given): the max dye-equivalent concentration entry is “inactive”. As to `CCCCN(C)Cc1c(C)[nH]c2ccc(Cl)cc2c1=O`, the max dye-equivalent concentration result is “inactive”.

Consider `CCOC(=O)c1c(C(C#N)C#N)cc(C)nc1C`, for which the max dye-equivalent concentration entry was “inactive”. On to `O=C(c1ccc2c(c1)OCCO2)C1CCN(S(=O)(=O)c2cccc(F)c2)CC1`, for which the max dye-equivalent concentration is 12 nM (active).

`O=C(c1ccco1)N1CCN(C(=O)C2CC(c3ccc(Cl)c(Cl)c3)=NO2)CC1` (stereo not given): the max dye-equivalent concentration entry is “inactive”.

`CC(C)c1ccc(N2CC(C(=O)Nc3nccs3)CC2=O)cc1` (stereo not given): the max dye-equivalent concentration entry is “inactive”. For `CCOc1cc(S(=O)(=O)NC2CC(C)(C)NC(C)(C)C2)ccc1F`, the max dye-equivalent concentration result was “inactive”. The same measure for `Cn1c(CCN2CCCCCC2)nc2cc(NC(=O)Nc3ccccc3)ccc21`: “inactive”; for `O=C(c1cc(C(F)(F)F)cc(C(F)(F)F)c1)N1CCC2(CCCN(Cc3ccncc3)C2)CC1`: “inactive”; for `COCCNC(=O)C(c1ccc(C)o1)N(Cc1cccs1)C(=O)c1snc(C(N)=O)c1N` (stereo not given): 110 nM (active). Turning to `O=C(c1ccccc1)c1ccc(OC(=O)N2CCCC2)cc1`, the max dye-equivalent concentration entry is “inactive”. For the compound `CCOc1ccccc1C1C(C(=O)OC)=CN(C)C=C1C(=O)OC`, the max dye-equivalent concentration was 10000 nM (active). The same measure for `CN1c2ccccc2-c2nc3ccccc3n2C1c1ccco1` (stereo not given): 2800 nM (active). The same measure for `O=c1[nH][nH]c(=O)c2cc(N3CCCC3)ccc12`: 53 nM (active); for `CC(C)C1Cc2c(sc3c2c(=O)n(-c2ccccc2)c2nncn32)CO1` (stereo not given): “inactive”. For `O=C(NC1CCCCC1)c1ccc2c(=O)n(CC3CCCO3)c(=O)[nH]c2c1` (stereo not given), the max dye-equivalent concentration was 16 nM (active). The same measure for `CCOc1ccc(OCC)c(NC(=O)CSc2nnc(Cn3cnc4ccccc43)n2C)c1`: “inactive”. The same measure for `c1ccc2c(Nc3ccncc3)nc(-c3ccoc3)nc2c1`: “inactive”. The same measure for `O=S(=O)(O)c1ccc(O)c2ncccc12.O=S(=O)(O)c1ccc(O)c2ncccc12.[Zn]`: “inactive”; for `COc1ccc(-c2csc(N3CCN(Cc4ccc5c(c4)OCO5)CC3)n2)cc1`: “inactive”; for `NC1(C(=O)OCc2ccccc2)CCCC1`: “inactive”. `COc1cc(NS(=O)(=O)c2ccc(NC(C)=O)cc2)cc(OC)c1`: the max dye-equivalent concentration result is “inactive”.

In the case of `O=c1cnc2cnc(Nc3ccccc3)nc2n1Cc1ccc(F)cc1`, the max dye-equivalent concentration entry was “inactive”.

For `COc1ccc(CCNC(=O)CSc2nnc(-c3cccc(F)c3)o2)cc1OC`, the max dye-equivalent concentration result is “inactive”.

With `CCC(c1nnnn1Cc1ccccc1)N(Cc1cc2cc(OC)ccc2[nH]c1=O)CC1CCCO1` (stereo not given), the max dye-equivalent concentration is 32 nM (active). The same measure for `COCCNC(=O)CSc1nc2c(n1-c1ccccc1)CCCC2`: “inactive”. The same measure for `CCCCCN(C(=O)NC(=O)Nc1ccccc1C)S(C)(=O)=O`: “inactive”. The same measure for `Cc1ccc2cc3cc(C(=O)N4CCCCCC4)oc3nc2c1`: 12 nM (active); for `COc1ccc(-n2c(SCC(=O)Nc3ccc4c(c3)OCO4)nnc2C(C)N2CCCCC2)cc1` (stereo not given): “inactive”. With `CC1(c2ccccc2Cl)NC(=O)N(CC(=O)NC(=O)NCc2ccco2)C1=O` (stereo not given), the max dye-equivalent concentration result was “inactive”. The same measure for `COc1ccc(OC)c(NC(=O)CSc2nc(N)c(-c3ccccc3)c(=O)[nH]2)c1`: “inactive”; for `Cc1cc(Cl)c(S(=O)(=O)NCCC(=O)O)cc1OCC(N)=O`: “inactive”; for `COc1cccc(NC(=O)Cn2cnc3sc(C)c(S(=O)(=O)N4CCN(C)CC4)c3c2=O)c1`: “inactive”. Regarding `COC(=O)CCSc1nccn1Cc1ccccc1`, the max dye-equivalent concentration result is “inactive”.

As for `COc1ccc(CN2C(=O)CN=C2Nc2ccc(C)cc2C)cc1`, the max dye-equivalent concentration entry is “inactive”. `CCOC(=O)CSc1nnc(-c2ccco2)n1C`: the max dye-equivalent concentration entry is “inactive”.

For `O=C(CSc1nnc(-c2ccco2)o1)NCC(=O)c1ccccc1`, the max dye-equivalent concentration result was “inactive”. The same measure for `Cc1ccc(NC(=O)C2CCCN(S(=O)(=O)c3c(C)noc3C)C2)c(C)c1` (stereo not given): “inactive”; for `CC(=O)Nc1cccc(Oc2cc(C#N)c(C#N)cc2N2CCOCC2)c1`: “inactive”; for `COc1ccc(Br)c2c1C[C@H](C(=O)O)CC2`: “inactive”. Consider `O=C(COc1ccccc1)N1CCc2ccccc2C1`, for which the max dye-equivalent concentration entry is “inactive”. As to `O=C(C1CCN(S(=O)(=O)c2cccs2)CC1)N1CCCCCC1`, the max dye-equivalent concentration result was “inactive”. As for `CSc1sc(C)cc1C1C(C#N)=C(N)N(c2cccnc2)C2=C1C(=O)CCC2` (stereo not given), the max dye-equivalent concentration result is “inactive”.

As to `Cc1ccc2cccc(O)c2[n+]1[O-]`, the max dye-equivalent concentration was 17 nM (active). Regarding `COc1ccc(C(=O)N2CCC3(CC2)CCN(c2ccccn2)CC3)cc1`, the max dye-equivalent concentration result is “inactive”. For `CCOc1cccc(-c2nn3c(-c4ccccn4)nnc3s2)c1`, the max dye-equivalent concentration entry is “inactive”. Consider `COC(=O)c1c(NC(=O)CSc2nncs2)sc2c1CCCCC2`, for which the max dye-equivalent concentration entry was “inactive”. Take `CCOc1ccccc1NC(=O)CCN1CCN(S(=O)(=O)c2ccc(OC)cc2)CC1`: the max dye-equivalent concentration result is “inactive”. Turning to `CCN(CC)Cc1c(C(=O)OC)nnn1-c1nonc1N`, the max dye-equivalent concentration result was “inactive”.

Regarding `CNC(=O)NCCN1CCCC1=O`, the max dye-equivalent concentration result was “inactive”.

As for `COc1ccc(C(=O)OCC(=O)c2ccc(C)c(S(=O)(=O)N3CCOCC3)c2)cc1OC`, the max dye-equivalent concentration result is “inactive”. The same measure for `CCC(CC)C(=O)Nc1cc(C(=O)OC)cc(C(=O)OC)c1`: “inactive”; for `CCC(C(=O)NC1CCCC1)N(C(=O)c1snc(C(N)=O)c1N)c1ccc2c(c1)OCCO2` (stereo not given): “inactive”. The same measure for `Cc1ccc2cc(C#N)c(SCC(=O)NCC3CCCO3)nc2c1C` (stereo not given): “inactive”; for `Cc1ccccc1-c1nnn(CC(=O)c2ccc(S(=O)(=O)N3CCCC3)cc2)n1`: “inactive”; for `CCOC(=O)N1CCC(NC(=O)CCc2cn(C)c3ccccc23)CC1`: 380 nM (active). For `C/C(O)=C\c1nc(=O)c2c(C)cc(C)nc2n1-c1ccccc1`, the max dye-equivalent concentration was 43 nM (active). Regarding `CCOC(=O)Cn1c(SC)nc2sc3c(c2c1=O)CC(C)(C)OC3`, the max dye-equivalent concentration entry was “inactive”. The same measure for `O=C(c1cnccn1)N1CCC2(CCCN(Cc3ccccc3)C2)CC1`: “inactive”; for `CC(=O)C1=C(O)C(=O)N(c2ccc(S(N)(=O)=O)cc2)C1c1ccccc1F` (stereo not given): 21 nM (active). The same measure for `Cc1nc(Nc2ccc3c(c2)OCCO3)c2nnn(Cc3ccccc3Cl)c2n1`: 640 nM (active); for `COc1ccc(C2C3=C(CC(C)(C)CC3=O)Oc3ncn4nc(-c5cccnc5)nc4c32)cc1OC` (stereo not given): “inactive”.

Consider `Cc1ccccc1-c1nc(N(C)Cc2ccco2)c2ccccc2n1`, for which the max dye-equivalent concentration result is “inactive”. `CC1Cc2ccccc2N1C(=O)Cn1cnc2ccccc2c1=O` (stereo not given): the max dye-equivalent concentration entry was “inactive”. The same measure for `O=C1CSC(=O)N1CCOCCN1C(=O)CSC1=O`: “inactive”; for `CC(C)c1nnc(NC(=O)C2CCCN2S(=O)(=O)c2ccc(Cl)cc2)s1` (stereo not given): “inactive”; for `Cc1ccc2c(c1)c1ncnc(N3CCc4ccccc4C3)c1n2C`: 140 nM (active). The same measure for `C#CCN1C(=O)C(O)(CC(=O)c2cc(OC)ccc2OC)c2ccccc21` (stereo not given): 13 nM (active); for `COc1ccc2[nH]cc(CCNc3nc(-c4cccc(NS(C)(=O)=O)c4)nc4ccccc34)c2c1`: “inactive”; for `CCc1c(C)sc(NC(=O)c2ccc(Br)o2)c1C(=O)OC`: 96 nM (active). The same measure for `O=C(NCc1ccc2c(c1)OCO2)c1ccc2c(c1)C(=O)N(CC1CCCO1)C2=O` (stereo not given): “inactive”; for `COc1ccc(-c2ccc(-c3noc(-c4ccncc4)n3)c(OC)n2)cc1`: 17 nM (active); for `CCCOc1ccccc1-c1nc(SCCC(=O)O)n[nH]1`: “inactive”. Consider `CC1(C)Cc2ccccc2-c2nc(CN3CCOCC3)[nH]c(=O)c21`, for which the max dye-equivalent concentration entry is “inactive”. The same measure for `CNC(=O)CSc1nnnn1-c1ccc(C)cc1C`: “inactive”.

On to `O=C1NC(c2cc3c(cc2Cl)OCO3)Oc2ccccc21` (stereo not given), for which the max dye-equivalent concentration result is “inactive”. Turning to `Cc1ccc(S(=O)(=O)c2c(N)n(C)c3nc4ccccc4nc23)cc1`, the max dye-equivalent concentration is 2500 nM (active). The same measure for `COc1ccccc1C(=O)n1nc(-c2ccccc2)nc1N`: “inactive”. The same measure for `O=c1[nH]nc(Cc2ccccn2)c2ccccc12`: “inactive”; for `Cc1cc(Cl)c(S(=O)(=O)NCC2CCCO2)cc1OCC(N)=O` (stereo not given): “inactive”; for `O=C(CN1CCN(c2nc(-c3ccccc3)cs2)CC1)NCc1ccc2c(c1)OCO2`: “inactive”. On to `O=C(CSc1nc(-c2ccco2)cc(C(F)(F)F)n1)NCc1cccs1`, for which the max dye-equivalent concentration result is “inactive”. The same measure for `CCOC(=O)N1CCN(C(=O)c2ccc(S(=O)(=O)c3ccc(C)cc3)c(NC(C)=O)c2)CC1`: “inactive”. The same measure for `CCOc1cc(-c2nc3cc(C)ccn3c2NCC2CCCO2)ccc1O` (stereo not given): 68 nM (active). In the case of `Cc1cc(C)c(C)c(S(=O)(=O)Nc2ccc(O)cc2)c1C`, the max dye-equivalent concentration result is “inactive”. As to `CCS(=O)(=O)n1nc(-c2ccc(OC)cc2)nc1SC`, the max dye-equivalent concentration entry was “inactive”. The same measure for `O=c1c2ccccc2nnn1CSc1nc2sc3c(c2c(=O)n1CC1CCCO1)CCC3` (stereo not given): “inactive”. The same measure for `COC(=O)Cc1nc2ccccc2[nH]1`: “inactive”. The same measure for `CCOC(=O)c1cc(NC(=O)c2cccnc2)cc(C(=O)OCC)c1`: “inactive”; for `CCCn1nnc2sc3c(c2c1=O)CCC(C)C3` (stereo not given): 33 nM (active). With `CCOc1cc(CO)ccc1OCC(=O)N1CCCCC1`, the max dye-equivalent concentration result is “inactive”. The same measure for `O=S(=O)(c1cccs1)N1CCc2ccccc2C1`: “inactive”; for `COc1ccccc1CNC(=O)C1CCN(c2nc3ccccc3o2)CC1`: “inactive”. The same measure for `O=C(O)CSCNC(=O)CC12CC3CC(CC(C3)C1)C2`: “inactive”; for `CC1(C)CC(=O)C=C(NCCCN2CCCC2=O)C1`: “inactive”; for `Cc1ccc(CNC(=O)C2CC(=O)N(C3CCCCCCC3)C2)cc1` (stereo not given): “inactive”. The same measure for `CN(C)CCNC(CC(=O)Nc1ccc(Cl)c(Cl)c1)C(=O)O` (stereo not given): “inactive”; for `CC(C)(C)NCC[C@@H](O)c1cc(C(F)(F)F)nc2c(C(F)(F)F)cccc12`: “inactive”. Take `O=C(OC1CCOC1=O)c1ccc(-c2nc3ccccc3s2)s1` (stereo not given): the max dye-equivalent concentration was 550 nM (active).

With `Cc1ccc(NC(=O)CS(=O)CC(=O)N(c2ccccc2)C(C)C(=O)NC2CCCC2)cc1` (stereo not given), the max dye-equivalent concentration entry is “inactive”. The same measure for `Cc1nn(CC(=O)Nc2ccc3c(c2)nc(CN2CCCCC2)n3C)c(=O)c2ccccc12`: “inactive”. The same measure for `Nc1nc2c(ncn2[C@H]2CC[C@@H](CO)O2)c(=O)n1C(=O)c1ccccc1`: “inactive”.
